Assay type in all cases: functional
In experiment [1] the test system is Plasmodium falciparum. In words: GSK_TCMDC: Inhibition of Plasmodium falciparum 3D7 in whole red blood cells, using parasite LDH activity as an index of growth. Test compounds present at 2uM.
For experiment [2], the system named is Plasmodium falciparum. In words: GSK_TCMDC: Inhibition of Plasmodium falciparum Dd2 in whole red blood cells, using parasite LDH activity as an index of growth. Test compounds present at 2uM.
A further experiment relates to HepG2. The experiment is described as follows: GSK_TCMDC: Percent inhibition of human HepG2 cell line. Test compounds present at 10uM.

As for `Cc1cc(N[C@@H](C)C(=O)Nc2ccccc2)nc(NCCc2ccc(F)cc2)n1.O=C(O)C(F)(F)F`, the Inhibition in the experiment with Plasmodium falciparum [1] was 100%; in the experiment with Plasmodium falciparum [2], 43%; in the experiment with HepG2 it was 33%.
`Cc1ccc(N2C(N)=NC(N)=NC2(C)C)cc1.Cl`: the Inhibition with Plasmodium falciparum [1] is 96%; in the experiment with Plasmodium falciparum [2], 20%; with HepG2, 43%.
In the case of `CCCCN1C(=N)NC(c2ccccc2)(c2ccccc2)C1=O`, the Inhibition in the experiment with Plasmodium falciparum [1] was 87%; in the experiment on Plasmodium falciparum [2] it was 34%; in the experiment with HepG2, 19%.
`COc1cc2c(cc1OCCN1CCC(N3CCCC3)CC1)N(C(=O)/C=C/c1ccccc1Cl)CC2.Cl`: the Inhibition with Plasmodium falciparum [1] amounted to 100%; with Plasmodium falciparum [2], 68%; with HepG2, 38%.
With `Cc1cccc(Cl)c1S(=O)(=O)Nc1cccc(CCN2CCC(N3CCCCC3)CC2)c1`, the Inhibition stood at 91% in the experiment with Plasmodium falciparum [1], 18% in the experiment on Plasmodium falciparum [2] and 34% with HepG2.
In the case of `O=C(/C=C/c1ccc(Cl)c(Cl)c1)NCC[C@@H]1C[C@H]1CCN1CCC(c2c[nH]c3ccccc23)CC1`, the Inhibition is on record as 96% with Plasmodium falciparum [1], 22% in the experiment on Plasmodium falciparum [2] and 98% in the experiment on HepG2.
In the same order, the values of `COc1ccc(CCN(C)CCc2ccc(NC(=O)c3cccc4c(=O)c5ccccc5sc34)cc2)cc1` are 95%, 33% and 24%.
As to `O=C(Nc1ccc(N2CCC(Nc3ccccn3)CC2)cc1)c1cnc(Cl)c(Cl)c1.O=C(O)C(F)(F)F`, the Inhibition is 83% with Plasmodium falciparum [1], 1% with Plasmodium falciparum [2] and 46% in the experiment on HepG2.
For `COc1ccc(CNCc2ccc(F)cc2)cc1-c1ccc(S(=O)(=O)NCCN2CCCC2)s1.O=C(O)C(F)(F)F`, in that order: 100%, 65% and 61%.
`OCCCCCCNc1ccnc2[nH]c3ccc(I)cc3c12`: the Inhibition in the experiment on Plasmodium falciparum [1] is 100%; in the experiment with Plasmodium falciparum [2], 61%; in the experiment on HepG2 it was 27%.
In the same order, the values of `CC12CN3CC(C)(CN(C1)C3c1cc(Br)ccc1O)C2O` (configuration not stated) are 98%, 2% and 5%.
For `CCCCc1ccc(-c2ccc3[nH]c(C)c(Br)c(=O)c3c2)cc1`, in that order: 97%, 97% and 0%.
For `O=C(Nc1ccc(Cl)cc1)c1ccc(CN2CCCN(Cc3cccc(F)c3)CC2)cc1.O=C(O)C(F)(F)F`, in that order: 91%, 8% and 59%.
In the case of `O=C(Nc1ccc(OC2CCN(Cc3ccco3)CC2)c(Cl)c1)c1ccc2ncccc2c1.O=C(O)C(F)(F)F`, the Inhibition with Plasmodium falciparum [1] amounted to 97%; with Plasmodium falciparum [2], 40%; in the experiment with HepG2 it was 0%.
For `Cc1cccn2c(=O)c3cc(C(=O)NCc4cccnc4)c(=N)n(CCc4ccccc4)c3nc12`, in that order: 99%, 38% and 0%.
As for `COc1ccc2nccc([C@@H](O)CN3CCC(NCc4ccc5c(c4)NC(=O)CS5)CC3)c2n1.O=C(O)C(=O)O`, the Inhibition stood at 100% in the experiment on Plasmodium falciparum [1], 34% with Plasmodium falciparum [2] and 1% in the experiment on HepG2.
For `CCOC(=O)Cc1nc(C(=O)OCC)c(N)[nH]1.Cl`, in that order: 94%, 24% and 2%.
In the same order, the values of `O=C(Nc1cccc(CN2CCCN(Cc3ccc(F)cc3)CC2)c1)c1cc2ccccc2s1.O=C(O)C(F)(F)F` are 91%, 36% and 29%.
In the same order, the values of `Br.CC1(C)N=C(N)N=C(N)N1OCCc1ccc2ccccc2c1` are 96%, 95% and 65%.
As for `O=C(NCC1CCC1)c1cnc(Nc2cccc(Cl)c2)nc1N1CCC1`, the Inhibition in the experiment on Plasmodium falciparum [1] is 98%; in the experiment on Plasmodium falciparum [2], 75%; in the experiment with HepG2 it was 21%.
For `CCC(C)NS(=O)(=O)c1ccc2nc(Nc3ccc(C)c(Cl)c3)n([C@H](C)C(C)(C)C)c2c1` (some centres not stated), in that order: 98%, 100% and 8%.
For `CN(C)CCNCc1ccc(-c2ccc3c(Nc4ccc(Oc5ccccc5)cc4)ccnc3c2)o1`, in that order: 100%, 99% and 19%.
In the same order, the values of `COc1ccc2ncc(F)c(CCN3CCC(NCc4cnc5c(c4)NC(=O)CS5)CC3)c2c1.Cl` are 99%, 16% and 16%.
With `O=C(Cc1ccccc1)NC(c1ccc(Cl)cc1)c1ccc2cccnc2c1O` (configuration not stated), the Inhibition with Plasmodium falciparum [1] is on record as 93%; in the experiment with Plasmodium falciparum [2], 64%; in the experiment with HepG2, 50%.
As for `O=C(Nc1ccc(OC2CCN(Cc3ccsc3)C2)c(Cl)c1)c1ccsc1.O=C(O)C(F)(F)F` (configuration not stated), the Inhibition came out at 85% in the experiment on Plasmodium falciparum [1], 70% with Plasmodium falciparum [2] and 4% with HepG2.
For `Cc1cc(N[C@@H](CC(C)C)C(=O)Nc2ccccc2)nc(NCc2ccccc2C)n1.O=C(O)C(F)(F)F`, the Inhibition in the experiment on Plasmodium falciparum [1] is listed as 100%; in the experiment on Plasmodium falciparum [2] it was 81%; in the experiment on HepG2 it was 21%.
In the same order, the values of `COCCNCc1ncsc1-c1ccc2c(Nc3cc(O)c(Cl)cc3F)ccnc2c1` are 100%, 92% and 0%.
For `CCCCCCCCCCS(=O)(=O)N[C@H](COCc1cccc(Oc2ccccc2)c1)COP(=O)([O-])OC.[Li+]`, in that order: 87%, 0% and 0%.
For `Nc1ccc(-c2nc3cc(Oc4ccc5[nH]c(-c6ccc(N)cc6)nc5c4)ccc3[nH]2)cc1`, in that order: 100%, 99% and 18%.
